Screens as filed in PubChem.
Shown are actives, neighbours in structure and some others; about 6.7% of the full set was active somewhere.
MCF10A rereplic = DNA re-replication induction in MCF 10a cells; MCF 10A DNA re-replication, Hoechst nuclear intensity, 48 h; Potency, µM (series often up to 46.1 µM), most hits filed as activators; 350,000 compounds, 2.9% hits; further: nearly all actives have a fitted effect of over 50% in size
PINK1 modulator = modulators of PINK1 expression; PINK1 immunofluorescence, high-content cytometry, 24 h; Potency, µM (series often up to 76.6 µM), hits mostly activators; 410,000 compounds, 0.2% hits; active means well fitted activation curve with a large enough effect; inconclusive means small, poorly fitted or top-dose-only effect; cell line not stated here; further: nearly all actives have a fitted effect of over 65% in size
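PINK1 protein level read as immunofluorescence by microplate cytometer in a fixed, stained stable cell line after 24 h exposure to five compound concentrations, with CCCP as control.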
KB-V1 MDR tox = KB-V1 MDR subline cytotoxicity; KB-V1 MDR cells viability, CellTiter-Glo, 72 h; Potency, µM (doses to about 46.1 µM), actives largely listed as cytotoxic; 400,000 compounds, 3.4% hits; further: nearly all actives have a fitted effect of over 60% in size
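Following 72 h at 37 degrees C with compound, KB-V1 cell viability was read by CellTiter-Glo luminescence, medium being phenol-red-free DMEM plus 10% FBS; concentration-response parameters came from normalized, curve-fitted qHTS data.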
KB-3-1 cytotox = kills parental KB-3-1 adenocarcinoma cells; 400,000 compounds, 1.4% hits; AID 1347075; Potency, µM (top dose mostly 46.1 µM), hits mostly cytotoxic; KB-3-1 viability, CellTiter-Glo ATP luminescence, 72 h; further: nearly all actives have a fitted effect of over 60% in size
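Cytotoxicity in the drug-sensitive parental line KB-3-1 was scored as loss of CellTiter-Glo luminescence following 72 h incubation with compound. Values come from curve fitting of normalized concentration-response data.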
SW480 rerep = induces DNA re-replication in SW480 colon adenocarcinoma cells; SW480 DNA re-replication, Hoechst DNA content imaging, 48 h; Potency, µM (titrated, usually from 46.1 µM), usual class: activators; 340,000 compounds, 1.8% hits; AID 624297; further: nearly all actives have a fitted effect of over 55% in size
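Compounds, transferred as 23 nL by pin tool, were incubated with cells for 48 hr; DNA content per nucleus was then quantified by Hoechst staining and fluorescence plate imaging.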
Each line names hits and unclear results; the compound was inactive in the other large screens. Unless noted, the call rests on the fitted dose curve; in most records, active means well fitted curve in the direction sought with a large enough effect; inconclusive means small, poorly fitted or top-dose-only effect, or another doubt; inactive means no such curve, though single readings can be large; an effect the other way counts as inactive or inconclusive.

CCC(=O)NC(c1ccc([N+](=O)[O-])cc1)c1c(O)ccc2ccccc12 (configuration not stated)	MCF10A rereplic inconclusive
CCN(CC(=O)Nc1cccc(S(=O)(=O)N(C)c2ccccc2)c1)Cc1cccs1	KB-V1 MDR tox 4.6µM, KB-3-1 cytotox inconclusive
O=C(Nc1ccc(S(=O)(=O)N2CCCCCC2)cc1)c1ccc(Br)o1	KB-V1 MDR tox 5.8µM, KB-3-1 cytotox inconclusive
Cc1cc(C)cc(N(CC(=O)NCC2CCCO2)C(=O)CN2C(=O)COc3ccccc32)c1 (configuration not stated)	KB-V1 MDR tox 13µM
Nc1ccc2nn(-c3ccc(F)cc3)nc2c1	MCF10A rereplic 18µM, SW480 rerep inconclusive
COc1ccc(Nc2ncc(C(=O)Nc3ccc(F)cc3F)c3ccccc23)cc1	KB-V1 MDR tox inconclusive (no result: MCF10A rereplic, SW480 rerep)
COc1ccccc1CCN1CCCC(CN(C)Cc2ccc(OCCO)cc2)C1 (configuration not stated)	MCF10A rereplic 20.6µM, SW480 rerep inconclusive
CCCCC[C@H](O)/C=C\[C@@H]1[C@H](O)CC(=O)[C@@H]1CCCCCCC(=O)O	none (no result: PINK1 modulator, KB-V1 MDR tox, KB-3-1 cytotox)
COc1ccc(S(=O)(=O)N2CC=C(c3ccccc3)CC2)cc1OC	KB-V1 MDR tox inconclusive (no result: MCF10A rereplic, SW480 rerep)
CCOC(=O)c1c(S(=O)(=O)N2CCC(C(=O)Nc3ccc(F)cc3F)CC2)c(C)n(C)c1C	none (no result: MCF10A rereplic, SW480 rerep)
Cc1cc(NC(=O)c2c(F)cccc2Cl)n(-c2nc3ccccc3[nH]2)n1	MCF10A rereplic 10µM, PINK1 modulator inconclusive
Cc1ccc(CNS(=O)(=O)c2ccc(N3CCCCS3(=O)=O)cc2)cc1	KB-3-1 cytotox inconclusive (no result: MCF10A rereplic, SW480 rerep)
O=C(NCc1ccc(F)cc1)C(=O)NCC1CCCN1S(=O)(=O)c1ccccc1 (configuration not stated)	KB-V1 MDR tox inconclusive
CCC(C)n1c(=N)c(C(=O)NC2CCCC2)cc2c(=O)n3ccccc3nc21 (configuration not stated)	none (no result: MCF10A rereplic, SW480 rerep)
O=C(NCc1ccco1)c1cc(C(=O)C2CCCCC2)c[nH]1	KB-V1 MDR tox 10.3µM
COc1ccc(NC(=O)CC2C(=O)N(c3ccc(F)cc3)C(=O)N2Cc2ccco2)cc1 (configuration not stated)	none (no result: MCF10A rereplic, KB-V1 MDR tox, KB-3-1 cytotox, SW480 rerep)
O=C(CCSc1nnc2scc(-c3ccccc3)n12)Nc1nc(-c2ccccc2)ns1	KB-V1 MDR tox 10.3µM
O=c1[nH]c(SCc2cccc(Cl)c2)nc2ccccc12	MCF10A rereplic inconclusive
Nc1c(C(=O)OCC2CCCO2)c2nc3ccccc3nc2n1-c1ccc2c(c1)OCCO2 (configuration not stated)	MCF10A rereplic inconclusive
O=c1[nH]c(-c2ccc(-c3cccc(Cl)c3)o2)nc2ccccc12	MCF10A rereplic 10µM
CCOC(=O)C1C(C(=O)OC)=C(c2ccc(OC)cc2)c2ccc(OC)cc2N1S(=O)(=O)C(F)(F)F (configuration not stated)	SW480 rerep inconclusive
CCCCS(=O)(=O)Nc1ccc2c(c1)ncn2C1CCCCC1	MCF10A rereplic 23.1µM, KB-V1 MDR tox inconclusive
O=C(Nc1ccncc1)C1CCCN(S(=O)(=O)c2cccc3cccnc23)C1 (configuration not stated)	MCF10A rereplic 9.2µM, KB-3-1 cytotox inconclusive, SW480 rerep 2.1µM
CC(=O)C1=C(O)C(CSCc2ccccc2)N(C)C1=O (configuration not stated)	KB-V1 MDR tox 20.6µM
CCC(c1nnc(SCC(=O)Nc2nnc(-c3ccccc3)o2)n1Cc1ccccc1)N(C)C (configuration not stated)	KB-V1 MDR tox 23.1µM
Cc1ccc(NC(=O)C(C)Oc2ccccc2)cc1S(=O)(=O)N1CCCCCC1 (configuration not stated)	none
C[C@H]1CN([C@@H](C)CO)C(=O)c2cc(NC(=O)Cc3ccccc3)ccc2O[C@H]1CN(C)Cc1ccccc1	none
O=C(Nc1cccc(Cl)c1)c1ccc(NCC2CCCO2)c([N+](=O)[O-])c1 (configuration not stated)	PINK1 modulator inconclusive
Cc1cc(C)c2c(N)c(C(=O)Nc3ccccc3F)sc2n1	MCF10A rereplic 29.1µM
CC(C)C(=O)NC(c1ccco1)c1c(O)ccc2ccccc12 (configuration not stated)	MCF10A rereplic 21µM
CCOC(=O)/C(=C\c1ccc(OC(F)F)cc1)C1=Nn2c(nnc2-c2ccc(Cl)cc2)SC1	MCF10A rereplic 5.17µM, KB-3-1 cytotox inconclusive, SW480 rerep 16.4µM
O=C(NC1CCCCC1)C(c1ccnc2ccccc12)n1c(=O)c(-c2ccccc2)nc2ccccc21 (configuration not stated)	KB-V1 MDR tox 23.1µM, KB-3-1 cytotox 18.4µM (no result: MCF10A rereplic, PINK1 modulator, SW480 rerep)
CCOC(=O)c1sc2nccc(N(C)C)c2c1N=CNOCc1ccccc1	MCF10A rereplic 20.6µM, KB-V1 MDR tox 9.2µM, KB-3-1 cytotox inconclusive, SW480 rerep inconclusive
CSc1ccc(/C=C/c2nc3ccccc3n2S(=O)(=O)c2cccc(Cl)c2)cc1	PINK1 modulator inconclusive, KB-3-1 cytotox 14.6µM (no result: MCF10A rereplic, SW480 rerep)
CC1=CC(C)(C)N2C(=O)C3(NCCc4c3[nH]c3ccccc43)c3cc(C)cc1c32 (configuration not stated)	KB-V1 MDR tox inconclusive, KB-3-1 cytotox inconclusive, SW480 rerep inconclusive
CCCNC(=O)CN1CCN(S(=O)(=O)c2ccc(Br)s2)CC1	KB-V1 MDR tox inconclusive
COc1cccc(N2CCN(C(=O)Cn3ncc4c3-c3ccccc3OC4)CC2)c1	none (no result: MCF10A rereplic, SW480 rerep)
CCOC(=O)C1NN=C(C(=O)c2ccccc2)C1c1ccc(Cl)cc1 (configuration not stated)	none
Cc1ccc(C(C(=O)NCc2ccco2)N(C(=O)CNC(=O)c2cccs2)c2c(C)cccc2C)cc1 (configuration not stated)	MCF10A rereplic 18.4µM, PINK1 modulator inconclusive, SW480 rerep inconclusive
CC1(Oc2cccc(C#N)c2)CCN(Cc2csc3ccccc23)C1 (configuration not stated)	none (no result: MCF10A rereplic, SW480 rerep)
CCOc1ccc(N(C)C(=O)C2CCN(S(=O)(=O)c3c(C)noc3/C=C/c3ccc(C)cc3)CC2)cc1	none (no result: MCF10A rereplic, KB-V1 MDR tox, KB-3-1 cytotox, SW480 rerep)
Nn1c(SCC(=O)NCC2CCCO2)nnc1-c1ccc(OC(F)F)cc1 (configuration not stated)	MCF10A rereplic inconclusive
Cc1ccc(-n2ncc3c(NNC(=O)c4ccco4)ncnc32)cc1C	none
COc1cc(C(=O)NC(=S)Nc2ccc(Cl)cn2)cc(OC)c1OC	MCF10A rereplic inconclusive, KB-V1 MDR tox inconclusive, SW480 rerep 18µM
O=C(Nc1ccccc1)N1CCC(C(=O)N2CCCC(C(F)(F)F)C2)CC1 (configuration not stated)	none (no result: KB-V1 MDR tox, KB-3-1 cytotox)
CCCCOc1ccc(Cc2c(Cl)nc(SC)nc2N2CCOCC2)cc1	KB-V1 MDR tox 20.6µM
O=C(COC(=O)C1CCCCC1)Nc1cccc(Br)c1	none
CC(=O)Nc1ccc(S(=O)(=O)NCCc2ccc(F)cc2)cc1	KB-V1 MDR tox 23.1µM
CC(Sc1ncnc2c1cnn2-c1ccccc1)C(=O)NCC1CCCO1 (configuration not stated)	none
